Dicer inh: inhibitors of Dicer pre-microRNA processing, primary screen, biochemical, cat-ELCCA, chemiluminescence; Endoribonuclease Dicer (Homo sapiens), Q9UPY3; cat-ELCCA pre-miR-21 Dicer processing; active compounds read high; z-score at 25 µM; 47,000 tested, 6% active; AID 1347074, 2019; in the data active = z-score above about 3, passing the limit was not always enough;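 also: higher signal means more uncleaved substrate so more Dicer inhibition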
Hits are given with their value; n = inactive. This is one part of a sample in which hits are shown more often than they occur.

SMILES | Dicer inh
COc1ccc(C(=O)/C(C#N)=C/N2CCc3ccccc3C2)cc1 | n
Cc1ccc(-c2nnc(CSc3n[nH]c(=O)n3-c3ccccc3C(F)(F)F)o2)cc1 | n
CCOC(=O)c1cc2cc(OC(F)(F)F)ccc2[nH]1 | n
O=C(OCc1ccccc1)C(O)C(O)C(=O)OCc1ccccc1 (stereo not given) | n
Cn1c(=O)c2c(ncn2CC(=O)N2CCOCC2)n(C)c1=O | n
CCOC(=O)c1ccc(-n2c(C)c3c(OCC)cccc(=O)c3c2C)cc1 | 3.6
CCn1c(C)[n+](CC(O)COc2ccc(F)cc2)c2ccccc21 (stereo not given) | n
OCCCc1nc2ccccc2n1CCCOc1ccc(Cl)cc1 | n
COc1ccc(OCc2nc3ccccc3[nH]2)cc1 | n
O=C1c2oc3ccccc3c(=O)c2C(c2cccc(Br)c2)N1c1ccccn1 (stereo not given) | n
CSc1sc(C(=O)c2ccc(Cl)cc2)c2c1C(=O)CC(C)(C)C2 | n
O=C(Nc1ccccc1Sc1c(Cl)cncc1Cl)c1ccc(Cl)cc1 | n
Cc1c(C)c(C)c(CSC2=NCC(C)N2)c(C)c1C (stereo not given) | 4
S=C(Nc1ccccc1)N1c2ccccc2Sc2ccccc21 | n
COc1ccc(S(=O)(=O)Nc2cccnc2)c(C)c1C | n
COc1ccccc1Nc1n[nH]c(=S)s1 | n
NNC(=S)NCCc1ccc(Cl)cc1 | 4.5
CCCCOc1cccc(C2c3c(oc4ccccc4c3=O)C(=O)N2c2nnc(C)s2)c1 (stereo not given) | n
CCOC(=O)N1CCN(S(=O)(=O)c2ccc(-c3cc(C(F)(F)F)on3)s2)CC1 | n
CC(C)(C)C(=O)NC(=O)Nc1cc(C(F)(F)F)cc(C(F)(F)F)c1 | n
Cc1ccc(C)c(NS(=O)(=O)c2ccc3c4c(cccc24)C(=O)S3)c1 | 3.7
CC1=C(C(=O)OCC2CCCO2)C(c2cccc(C)c2)C2=C(CC(C)(C)CC2=O)N1 (stereo not given) | n
COC(=O)C(C(=O)Nc1cc(C)on1)C1CCCC1 (stereo not given) | n
CSc1sc(C(=O)Nc2ccccc2Cl)cc1-c1nc(-c2ccc(Cl)cc2)cs1 | n
CCOC(=O)c1c(NC(C)=O)sc(C(=O)CC)c1C | 6.1
SMILES | Dicer inh
Cc1cccc(NC(c2cccnc2)c2ccc3cccnc3c2O)n1 (stereo not given) | 3.5
CC(C)CC(NCc1ccccc1O)C(=O)O (stereo not given) | n
O=C1Sc2ccc(S(=O)(=O)Nc3ccc4oc(=O)sc4c3)c3cccc1c23 | 11
Cc1[nH]c(=S)[nH]c(=O)c1Cc1ccc(F)cc1 | n
Cc1cc(C)c(C(=O)CC(=O)c2ccccc2Cl)c(O)c1 | n
Nc1nc(-c2cccnc2)nn1S(=O)(=O)c1ccccc1 | n
CCCCC(=O)Nc1sc2c(c1C(=O)OCC)CC(C)(C)OC2 | n
CC12N=NCC1C(=O)N(c1cccc(Cl)c1)C2=O (stereo not given) | n
Cc1ccc(OC2CCS(=O)(=O)C2)cc1 (stereo not given) | n
CCCC(=O)N(c1ccc2oc(=O)sc2c1)S(=O)(=O)c1ccc(OCC)cc1 | n
O=S(=O)(Nc1ccc(Br)c2cccnc12)c1ccccc1 | 4.7
O=C1CSC(c2ccc(Cl)cc2)N1c1ccccc1 (stereo not given) | n
ONC=Nc1ccccc1Sc1nc2cc(Cl)ccc2s1 | 3.1
O=[N+]([O-])c1cccnc1Sc1ccccn1 | n
CCOc1ccccc1Nc1cc(C)nc2ccc(OC)cc12 | n
COc1ccc(C2C(=O)c3ccccc3C2=O)cc1OC | n
COc1ccc2c(c1)CCC1C2=NN(C(C)=O)C1c1ccc(Br)cc1 (stereo not given) | n
Oc1ccccc1-c1nc2ccccc2[nH]1 | 3.2
Cc1nc2ccc(Br)cc2c(C(=O)O)c1I | n
C\C(=N/N=C(\N=C\N(C)C)SCc1cc(F)cc2c1OCOC2)c1ccc(C)nc1 | n
N#Cc1c(-c2cccnc2)[nH]c(=S)[nH]c1=O | n
COCc1cc(=O)[nH]c(/N=C(\N)Nc2ccccc2SC)n1 | n
COC(=O)c1ccc(Oc2nc(N(C)C)nc(N(C)C)n2)cc1 | n
CC1CC(C)(C)N(C(=O)CN2C(=O)CCC2=O)c2ccccc21 (stereo not given) | n
CCOC(=O)NC(=S)Nc1ccc(F)cc1F | n
COc1ccc2c(O)c(Cc3ccccc3)c(=O)[nH]c2c1 | n
COC(=O)C(C)Oc1ccc2c(=O)c(Oc3cc(C)cc(C)c3C)coc2c1 (stereo not given) | n
O=C(Nc1ccc(Oc2ccccc2)cc1)c1cnccn1 | n
O=C(CSc1nc2ccccc2nc1N1CCOCC1)NC1CC1 | n
